In PubChem BioAssay (NCI):
Compounds without any hit were thinned out: in the full panel of roughly 83,000, 20% have a hit.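 For each line, cells grew in 96-well plates with the test compound present at a single concentration for 48 hours.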 The source made the active and inactive calls. How the source made its calls: active means growth percent below 10; inactive means the rest.

Key:
Test in all cases: NCI-60 one-dose screen, 48 h (100 = growth as untreated, 0 = no growth, -100 = all killed)
Conditions in all cases: 10 µM unless noted
[1] = system: DU-145 prostate
[2] = system: K-562 leukemia
[3] = system: MALME-3M melanoma
[4] = system: RXF 393 renal
[5] = system: SF-268 CNS
[6] = system: SF-295 CNS
[7] = system: SF-539 CNS
[8] = system: UACC-257 melanoma
[9] = system: M14 melanoma
[10] = system: HCT-15 colon
[11] = system: HT29 colon
[12] = system: SNB-75 CNS
[13] = system: U251 CNS
[14] = system: PC-3 prostate
[15] = system: SK-MEL-5 melanoma
[16] = system: UACC-62 melanoma
[17] = system: LOX IMVI melanoma
[18] = system: SK-MEL-28 melanoma
[19] = system: MDA-MB-231 breast
[20] = system: SNB-19 CNS

Compound | growth [1] | growth [2] | growth [3] | growth [4] | growth [5] | growth [6] | growth [7] | growth [8] | growth [9] | growth [10] | growth [11] | growth [12] | growth [13] | growth [14] | growth [15] | growth [16] | growth [17] | growth [18] | growth [19] | growth [20]
Cc1cc2c(cc1C)NC1=C(N2)OC(c2c3ccccc3cc3ccccc23)C1=O (configuration not stated) | 16.7% (inactive) | 9.62% (active) | 13.9% (inactive) | 24.2% (inactive) | 39.3% (inactive) | -1.93% (active) | -21.9% (active) | 65.5% (inactive) | 10% (inactive) | 0.544% (active) | 12.5% (inactive) | 49.4% (inactive) | -8.89% (active) | 28.2% (inactive) | -40.6% (active) | 3.19% (active) | -35.4% (active) | 31.5% (inactive) | – | –
Cc1cc(Nc2nc(-c3cccnc3)nc3ccccc23)n[nH]1 | 74.3% (inactive) | 48.1% (inactive) | 99.1% (inactive) | – | 58.1% (inactive) | 53.3% (inactive) | 34.7% (inactive) | 59.7% (inactive) | 72.5% (inactive) | 29.7% (inactive) | 23.4% (inactive) | -32.9% (active) | – | – | 73.8% (inactive) | 49.3% (inactive) | 20.1% (inactive) | 50.5% (inactive) | 95.7% (inactive) | –
CCN(CC)c1ccc(CNc2cc(C)nc3ccc(OC)cc23)cc1 | 58.7% (inactive) | -35.6% (active) | -77.5% (active) | 77% (inactive) | 72.7% (inactive) | 16.5% (inactive) | 76% (inactive) | 18.7% (inactive) | 48.8% (inactive) | 79.1% (inactive) | 9.05% (active) | 65.8% (inactive) | 25% (inactive) | 28.5% (inactive) | 39% (inactive) | – | 24.7% (inactive) | 96.6% (inactive) | – | –
O=C(Nc1cccc2c1C(=O)c1cccc(Nc3cccc4c3C(=O)c3cccc(NC(=O)c5ccccc5)c3C4=O)c1C2=O)c1ccccc1 | 120% (inactive) | 116% (inactive) | 120% (inactive) | 120% (inactive) | 110% (inactive) | 100% (inactive) | 109% (inactive) | 103% (inactive) | 104% (inactive) | 110% (inactive) | 124% (inactive) | 92.8% (inactive) | 109% (inactive) | 87.2% (inactive) | 112% (inactive) | – | – | 118% (inactive) | – | –
CCCCCCCCCCCCCCCC[N+]1(CC)CCCC1 | -92.2% (active) | -34.9% (active) | -49.9% (active) | – | -57% (active) | -70.1% (active) | -28.4% (active) | -46% (active) | -45% (active) | 22.8% (inactive) | -65.7% (active) | -37% (active) | – | – | -83.6% (active) | -78.3% (active) | -64.1% (active) | -38.6% (active) | -61.6% (active) | -53.9% (active)
CC/C(=C(\c1ccccc1)c1ccc(OCCNC)cc1)c1ccccc1 | -66.8% (active) | -5.96% (active) | -92.9% (active) | -97.6% (active) | 1.29% (active) | -99.3% (active) | -98% (active) | -68.4% (active) | -89.7% (active) | -94.3% (active) | -89.8% (active) | -81.7% (active) | -80.3% (active) | -67.6% (active) | -99.8% (active) | -99.1% (active) | -100% (active) | – | – | –
COc1cccc(NC(=O)c2sc3nc4c(cc3c2N)CN(Cc2ccccc2)CC4)c1 | 66.1% (inactive) | 33.2% (inactive) | – | 49.3% (inactive) | 42.9% (inactive) | 49.6% (inactive) | 30.5% (inactive) | 61.2% (inactive) | 68.2% (inactive) | 42.2% (inactive) | 44.5% (inactive) | -19.7% (active) | – | 71.1% (inactive) | 62.6% (inactive) | 35.1% (inactive) | – | 76.8% (inactive) | 62.5% (inactive) | –
CCCCN(CC)CCCCCCCCCCN1CCCc2cc(OC)ccc21 | 48.5% (inactive) | -38.7% (active) | -28.6% (active) | 92.7% (inactive) | 49.7% (inactive) | 43.5% (inactive) | 93.1% (inactive) | 103% (inactive) | 88.2% (inactive) | 38.1% (inactive) | 19.2% (inactive) | 93.2% (inactive) | 87.4% (inactive) | 29.9% (inactive) | 92.1% (inactive) | – | 15% (inactive) | 119% (inactive) | – | –
COc1cccc(/C=C2/C(=O)N(Cc3ccco3)SC2=S)c1OC | 102% (inactive) | 51.2% (inactive) | 98.8% (inactive) | – | 99% (inactive) | – | 102% (inactive) | 89.6% (inactive) | 105% (inactive) | 97.2% (inactive) | 90.1% (inactive) | 71.8% (inactive) | – | 103% (inactive) | 97.5% (inactive) | 93.8% (inactive) | 33.8% (inactive) | – | 100% (inactive) | 107% (inactive)
CC1(C)OCC2OC3(C(=O)O)OC(C)(C)OC3C2O1 (configuration not stated) | 104% (inactive) | 95.9% (inactive) | 104% (inactive) | – | 101% (inactive) | 97% (inactive) | 108% (inactive) | 90% (inactive) | 111% (inactive) | 99.6% (inactive) | 108% (inactive) | 89.2% (inactive) | – | 106% (inactive) | 105% (inactive) | – | 84.5% (inactive) | 124% (inactive) | 107% (inactive) | –
Cc1ccc(NC(=O)c2sc3nc4c(cc3c2N)C(=O)CCC4)cc1C | 8.18% (active) | 11.7% (inactive) | 48.8% (inactive) | – | 42.7% (inactive) | 8.72% (active) | -10.4% (active) | 54.2% (inactive) | 8.39% (active) | 30.6% (inactive) | 9.71% (active) | -10.3% (active) | – | 22.4% (inactive) | 26.9% (inactive) | 39.6% (inactive) | 39.2% (inactive) | – | 35.3% (inactive) | –
Cc1ccc(S(=O)(=O)N(CCc2ccc(Cl)cc2)S(=O)(=O)c2ccc(C)cc2)cc1 | 105% (inactive) | 70% (inactive) | 93% (inactive) | – | 99.8% (inactive) | – | 96.8% (inactive) | 92.4% (inactive) | 106% (inactive) | 94.5% (inactive) | 86% (inactive) | 67.7% (inactive) | – | 85.9% (inactive) | 87.6% (inactive) | 78.1% (inactive) | 92.4% (inactive) | 93.9% (inactive) | 108% (inactive) | 94.6% (inactive)
O=C(O)C(O)C(O)C(=O)O.[NH-]C1CCCCC1[NH-].[Pt+2] (configuration not stated) | 107% (inactive) | 105% (inactive) | 127% (inactive) | – | 104% (inactive) | – | 105% (inactive) | 122% (inactive) | 103% (inactive) | 103% (inactive) | 111% (inactive) | 80.8% (inactive) | – | 106% (inactive) | 103% (inactive) | 100% (inactive) | 112% (inactive) | 95.1% (inactive) | 98.7% (inactive) | 101% (inactive)
CN1Cc2c(cc(CN3CCCCC3)n2C)C(c2ccc(Br)cc2)C1 (configuration not stated) | 96.5% (inactive) | 34.9% (inactive) | 22.8% (inactive) | 74.8% (inactive) | 92.6% (inactive) | 81.3% (inactive) | 76.1% (inactive) | 13.4% (inactive) | 14.1% (inactive) | 67.7% (inactive) | 49.6% (inactive) | 70.3% (inactive) | 86.4% (inactive) | 82.9% (inactive) | 61.2% (inactive) | -16.1% (active) | 68.2% (inactive) | 54.3% (inactive) | – | –
N=S(=O)(NC(=O)c1ccc(Cl)cc1Cl)c1ccc(Br)s1 (configuration not stated) | 105% (inactive) | 107% (inactive) | – | 91.7% (inactive) | 99.8% (inactive) | 89.6% (inactive) | 91.7% (inactive) | 98.2% (inactive) | 99.8% (inactive) | 82.4% (inactive) | 111% (inactive) | 108% (inactive) | – | 102% (inactive) | 94.7% (inactive) | 112% (inactive) | 98.1% (inactive) | 111% (inactive) | 98.2% (inactive) | 85.5% (inactive)
CCCN(CCC)CN(CCC)CCC | 106% (inactive) | 95.6% (inactive) | 97.6% (inactive) | 98.2% (inactive) | 102% (inactive) | 107% (inactive) | 102% (inactive) | 100% (inactive) | 102% (inactive) | 102% (inactive) | 96.5% (inactive) | 96% (inactive) | 98.1% (inactive) | 97.5% (inactive) | 107% (inactive) | – | 104% (inactive) | 106% (inactive) | – | –
Cc1cccc(NC(=O)c2sc3nc4c(cc3c2N)C(=O)CCC4)c1 | 9.01% (active) | 18.8% (inactive) | – | 22.7% (inactive) | 64.8% (inactive) | 20.6% (inactive) | -27.7% (active) | 76.3% (inactive) | 21.8% (inactive) | 28.9% (inactive) | 11.7% (inactive) | 4.87% (active) | – | 27.1% (inactive) | 22.8% (inactive) | 22% (inactive) | 54.4% (inactive) | 62.2% (inactive) | 36.6% (inactive) | 42.1% (inactive)
